# Source: article PMC7862700, “An all-to-all approach to the identification of sequence-specific readers for epigenetic DNA modifications on cytosine”
# Tests used:
# Test in all cases: DAPPL (digital affinity profiling via proximity ligation, sequencing); 10 mM Tris-HCl pH 7.5, 50 mM NaCl, 1 mM DTT, 4% glycerol, room temperature, 30 min; GST-TFs on glutathione beads, 16-mer random dsDNA library, 0.1% formaldehyde crosslink after washing; high values mean tight binding
# Conditions in all cases: protein: recombinant; tags: N-terminal GST; dsDNA, one strand shown
# FLI1 = molecular target: T1, FLI1 (Homo sapiens, UniProt Q01543 1-452)
# T1 sequence: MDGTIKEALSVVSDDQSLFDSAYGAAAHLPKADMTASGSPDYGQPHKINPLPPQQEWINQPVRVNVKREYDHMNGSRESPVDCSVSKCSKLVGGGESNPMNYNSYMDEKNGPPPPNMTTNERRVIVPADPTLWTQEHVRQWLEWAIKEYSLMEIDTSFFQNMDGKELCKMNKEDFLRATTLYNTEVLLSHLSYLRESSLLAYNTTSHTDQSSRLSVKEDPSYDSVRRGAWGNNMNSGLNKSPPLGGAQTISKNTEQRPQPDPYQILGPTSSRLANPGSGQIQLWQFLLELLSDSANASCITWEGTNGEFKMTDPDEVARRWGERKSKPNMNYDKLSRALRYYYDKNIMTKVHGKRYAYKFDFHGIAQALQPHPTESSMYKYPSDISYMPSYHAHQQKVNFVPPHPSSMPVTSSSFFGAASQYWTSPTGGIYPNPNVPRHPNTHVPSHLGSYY
# In short: (§1)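 A tag-only sample was pooled with DNA-barcoded human transcription factors that had been expressed in yeast as GST fusions and captured on glutathione beads. The pools were incubated for 30 min at room temperature with 200 nmole of a random double-stranded 16-mer DNA library in Tris/NaCl/DTT/glycerol buffer, then washed, crosslinked with 0.1% formaldehyde, proximity-ligated (BsaI/T4 ligase, 1 h, 37 °C), PCR-amplified and sequenced on an Illumina NextSeq500. Binding signal is each hexamer's read frequency for a factor divided by its frequency for the tag-only sample.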
# ELK1 = molecular target: T2, ELK1 (Homo sapiens, UniProt P19419 1-428)
# T2 sequence: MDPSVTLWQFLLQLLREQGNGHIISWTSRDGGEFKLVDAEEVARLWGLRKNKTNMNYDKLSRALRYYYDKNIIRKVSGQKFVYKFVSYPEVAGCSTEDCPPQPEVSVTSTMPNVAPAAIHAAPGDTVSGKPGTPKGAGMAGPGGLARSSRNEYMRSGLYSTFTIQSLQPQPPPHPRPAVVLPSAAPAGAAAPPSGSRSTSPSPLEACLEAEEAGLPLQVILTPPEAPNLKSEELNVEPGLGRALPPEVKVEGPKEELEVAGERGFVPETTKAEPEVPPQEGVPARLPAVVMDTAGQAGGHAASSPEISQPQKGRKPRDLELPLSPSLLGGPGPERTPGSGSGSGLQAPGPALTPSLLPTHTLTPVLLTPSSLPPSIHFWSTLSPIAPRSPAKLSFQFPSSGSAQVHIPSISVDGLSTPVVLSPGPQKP
# In short: as §1
# GABPA = molecular target: T3, GABPA (Homo sapiens, UniProt Q06546 1-454)
# T3 sequence: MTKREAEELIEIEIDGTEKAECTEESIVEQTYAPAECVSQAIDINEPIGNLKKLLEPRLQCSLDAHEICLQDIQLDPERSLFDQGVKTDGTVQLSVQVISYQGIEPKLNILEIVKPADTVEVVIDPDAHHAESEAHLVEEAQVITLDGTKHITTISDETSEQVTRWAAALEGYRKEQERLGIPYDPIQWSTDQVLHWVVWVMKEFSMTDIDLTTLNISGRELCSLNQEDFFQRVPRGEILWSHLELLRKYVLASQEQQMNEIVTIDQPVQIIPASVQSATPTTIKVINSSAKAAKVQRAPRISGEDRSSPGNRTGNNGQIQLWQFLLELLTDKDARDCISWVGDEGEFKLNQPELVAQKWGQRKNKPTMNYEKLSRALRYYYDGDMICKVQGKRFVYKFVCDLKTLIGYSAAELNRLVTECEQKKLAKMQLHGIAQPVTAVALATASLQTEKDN
# In short: as §1
# ERG = molecular target: T4, ERG (Homo sapiens, UniProt P11308 1-479)
# T4 sequence: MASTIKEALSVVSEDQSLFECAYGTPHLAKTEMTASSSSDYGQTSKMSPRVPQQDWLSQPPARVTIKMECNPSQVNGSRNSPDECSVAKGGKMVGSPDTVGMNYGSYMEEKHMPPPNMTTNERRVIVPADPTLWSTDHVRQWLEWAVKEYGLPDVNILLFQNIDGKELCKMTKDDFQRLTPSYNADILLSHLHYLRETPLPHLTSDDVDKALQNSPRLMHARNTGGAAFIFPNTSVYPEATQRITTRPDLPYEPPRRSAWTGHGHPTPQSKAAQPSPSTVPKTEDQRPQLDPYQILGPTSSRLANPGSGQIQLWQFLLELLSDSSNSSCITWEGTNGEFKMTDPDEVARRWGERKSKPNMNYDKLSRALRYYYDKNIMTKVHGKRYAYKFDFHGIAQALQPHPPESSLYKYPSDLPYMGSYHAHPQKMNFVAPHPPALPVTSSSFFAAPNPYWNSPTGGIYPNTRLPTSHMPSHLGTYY
# In short: as §1
# ELF1 = ELF1 (Homo sapiens, UniProt P32519 1-619)
# In short: as §1
# EHF = molecular target: T5, EHF (Homo sapiens, UniProt Q9NZC4 1-300)
# T5 sequence: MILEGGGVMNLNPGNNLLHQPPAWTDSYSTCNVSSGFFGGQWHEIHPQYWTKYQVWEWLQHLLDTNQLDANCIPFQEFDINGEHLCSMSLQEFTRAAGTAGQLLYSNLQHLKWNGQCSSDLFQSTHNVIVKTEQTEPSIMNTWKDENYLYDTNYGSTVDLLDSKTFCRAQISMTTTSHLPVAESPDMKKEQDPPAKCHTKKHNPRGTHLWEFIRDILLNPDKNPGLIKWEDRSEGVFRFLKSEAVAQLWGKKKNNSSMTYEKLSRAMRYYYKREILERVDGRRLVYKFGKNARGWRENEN
# In short: as §1
# SPI1 = SPI1 (Homo sapiens, UniProt P17947 1-270)
# In short: as §1
# SPIB = SPIB (Homo sapiens, UniProt Q01892 1-262)
# In short: as §1
# ELK3 = molecular target: T6, ELK3 (Homo sapiens, UniProt P41970 1-407)
# T6 sequence: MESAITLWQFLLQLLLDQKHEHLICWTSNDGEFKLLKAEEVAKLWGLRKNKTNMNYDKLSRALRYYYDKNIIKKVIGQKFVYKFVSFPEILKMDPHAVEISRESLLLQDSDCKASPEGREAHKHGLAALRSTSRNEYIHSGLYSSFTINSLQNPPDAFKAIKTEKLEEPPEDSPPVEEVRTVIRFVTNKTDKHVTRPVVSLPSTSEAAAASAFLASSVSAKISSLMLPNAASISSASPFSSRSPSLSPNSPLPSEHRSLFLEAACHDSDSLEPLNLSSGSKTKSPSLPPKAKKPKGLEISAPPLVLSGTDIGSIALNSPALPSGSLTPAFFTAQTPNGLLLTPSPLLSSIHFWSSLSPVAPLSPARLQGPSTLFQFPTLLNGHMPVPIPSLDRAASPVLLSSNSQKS
# In short: as §1
# SPIB, sequence (Q01892 whole entry): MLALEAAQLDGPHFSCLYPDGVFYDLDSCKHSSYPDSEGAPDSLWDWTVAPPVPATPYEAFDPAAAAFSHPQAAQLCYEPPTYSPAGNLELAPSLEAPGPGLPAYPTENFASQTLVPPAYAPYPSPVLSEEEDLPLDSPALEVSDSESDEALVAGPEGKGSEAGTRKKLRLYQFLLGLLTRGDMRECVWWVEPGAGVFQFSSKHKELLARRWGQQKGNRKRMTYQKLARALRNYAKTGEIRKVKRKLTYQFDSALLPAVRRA
# ELF1, sequence (P32519 whole entry): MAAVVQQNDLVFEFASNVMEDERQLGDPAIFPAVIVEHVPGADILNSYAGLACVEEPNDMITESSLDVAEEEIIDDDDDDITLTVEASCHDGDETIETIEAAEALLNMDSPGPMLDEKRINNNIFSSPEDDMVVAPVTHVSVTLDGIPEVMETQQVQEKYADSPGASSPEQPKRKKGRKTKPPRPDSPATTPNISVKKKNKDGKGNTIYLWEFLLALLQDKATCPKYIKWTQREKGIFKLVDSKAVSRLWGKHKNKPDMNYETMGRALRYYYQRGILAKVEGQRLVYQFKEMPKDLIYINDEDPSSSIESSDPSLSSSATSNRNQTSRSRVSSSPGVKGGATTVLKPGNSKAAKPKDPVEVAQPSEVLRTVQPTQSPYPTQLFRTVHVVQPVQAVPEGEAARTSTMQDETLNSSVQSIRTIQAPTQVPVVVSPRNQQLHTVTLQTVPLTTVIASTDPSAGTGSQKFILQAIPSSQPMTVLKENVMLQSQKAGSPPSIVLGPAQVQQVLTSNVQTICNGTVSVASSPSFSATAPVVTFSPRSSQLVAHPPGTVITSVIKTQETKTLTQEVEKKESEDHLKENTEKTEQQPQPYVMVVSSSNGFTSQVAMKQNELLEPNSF
Sequence,binding signal (FLI1),binding signal (ELK1),binding signal (GABPA),binding signal (ERG),binding signal (ELF1),binding signal (EHF),binding signal (SPI1),binding signal (SPIB),binding signal (ELK3)
CATTAT,"1.19 fold enrichment (6-mer frequency, TF over GST control)","1.13 fold enrichment (6-mer frequency, TF over GST control)","1.06 fold enrichment (6-mer frequency, TF over GST control)","1.15 fold enrichment (6-mer frequency, TF over GST control)","1.16 fold enrichment (6-mer frequency, TF over GST control)","1.18 fold enrichment (6-mer frequency, TF over GST control)","1.11 fold enrichment (6-mer frequency, TF over GST control)","1.18 fold enrichment (6-mer frequency, TF over GST control)","1.13 fold enrichment (6-mer frequency, TF over GST control)"
GTCTTA,"1.1 fold enrichment (6-mer frequency, TF over GST control)","1.14 fold enrichment (6-mer frequency, TF over GST control)","1.08 fold enrichment (6-mer frequency, TF over GST control)","1.06 fold enrichment (6-mer frequency, TF over GST control)","1.11 fold enrichment (6-mer frequency, TF over GST control)","1.08 fold enrichment (6-mer frequency, TF over GST control)","1.14 fold enrichment (6-mer frequency, TF over GST control)","1.14 fold enrichment (6-mer frequency, TF over GST control)","1.06 fold enrichment (6-mer frequency, TF over GST control)"
CCTCCG,"1.18 fold enrichment (6-mer frequency, TF over GST control)","1.55 fold enrichment (6-mer frequency, TF over GST control)","1.41 fold enrichment (6-mer frequency, TF over GST control)","1.35 fold enrichment (6-mer frequency, TF over GST control)","1.32 fold enrichment (6-mer frequency, TF over GST control)","1.24 fold enrichment (6-mer frequency, TF over GST control)","1.41 fold enrichment (6-mer frequency, TF over GST control)","1.48 fold enrichment (6-mer frequency, TF over GST control)","1.38 fold enrichment (6-mer frequency, TF over GST control)"
CTCCCT,"1.61 fold enrichment (6-mer frequency, TF over GST control)","1.43 fold enrichment (6-mer frequency, TF over GST control)","1.54 fold enrichment (6-mer frequency, TF over GST control)","1.62 fold enrichment (6-mer frequency, TF over GST control)","1.68 fold enrichment (6-mer frequency, TF over GST control)","1.52 fold enrichment (6-mer frequency, TF over GST control)","1.49 fold enrichment (6-mer frequency, TF over GST control)","1.66 fold enrichment (6-mer frequency, TF over GST control)","1.5 fold enrichment (6-mer frequency, TF over GST control)"
ATTCCC,"1.37 fold enrichment (6-mer frequency, TF over GST control)","1.32 fold enrichment (6-mer frequency, TF over GST control)","1.38 fold enrichment (6-mer frequency, TF over GST control)","1.3 fold enrichment (6-mer frequency, TF over GST control)","1.4 fold enrichment (6-mer frequency, TF over GST control)","1.35 fold enrichment (6-mer frequency, TF over GST control)","1.34 fold enrichment (6-mer frequency, TF over GST control)","1.48 fold enrichment (6-mer frequency, TF over GST control)","1.44 fold enrichment (6-mer frequency, TF over GST control)"
TACATT,"1.32 fold enrichment (6-mer frequency, TF over GST control)","1.17 fold enrichment (6-mer frequency, TF over GST control)","1.23 fold enrichment (6-mer frequency, TF over GST control)","1.21 fold enrichment (6-mer frequency, TF over GST control)","1.26 fold enrichment (6-mer frequency, TF over GST control)","1.19 fold enrichment (6-mer frequency, TF over GST control)","1.14 fold enrichment (6-mer frequency, TF over GST control)","1.29 fold enrichment (6-mer frequency, TF over GST control)","1.23 fold enrichment (6-mer frequency, TF over GST control)"
GACTTT,"1.04 fold enrichment (6-mer frequency, TF over GST control)","1.18 fold enrichment (6-mer frequency, TF over GST control)","1.17 fold enrichment (6-mer frequency, TF over GST control)","1.16 fold enrichment (6-mer frequency, TF over GST control)","1.12 fold enrichment (6-mer frequency, TF over GST control)","1.07 fold enrichment (6-mer frequency, TF over GST control)","1.23 fold enrichment (6-mer frequency, TF over GST control)","1.12 fold enrichment (6-mer frequency, TF over GST control)","1.12 fold enrichment (6-mer frequency, TF over GST control)"
